# CHX counter: Cycloheximide Counterscreen for Small Molecule Inhibitors of Shiga Toxin; cell reporter, cycloheximide protein synthesis inhibition counterscreen; max response, %; hit rate 12% among 300,000; AID 2314, 2010; in the data active means max response mostly above about 13%, no sharp cut-off; inactive means mostly below about 14%; further: read at 38.3 µM for the half of the compounds with a filed dose; 0% is about no effect
# AmpC detergent: qHTS Inhibitors of AmpC Beta-Lactamase (assay with detergent); hit rate 0.041% among 370,000; P00811; Potency, µM (top dose mostly 114 µM), inactives show at the top dose activity change, negative = inhibition, hits mostly inhibitors; AmpC hydrolysis of nitrocefin, absorbance 480 nm, 0.01% Triton;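 further: potency means the concentration at half of the fitted maximal effect; 0% = no-compound wells and -100% = no-enzyme wells; nearly all actives have a fitted effect of over 25% in size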
# Target sequence (P00811 whole entry, looked up): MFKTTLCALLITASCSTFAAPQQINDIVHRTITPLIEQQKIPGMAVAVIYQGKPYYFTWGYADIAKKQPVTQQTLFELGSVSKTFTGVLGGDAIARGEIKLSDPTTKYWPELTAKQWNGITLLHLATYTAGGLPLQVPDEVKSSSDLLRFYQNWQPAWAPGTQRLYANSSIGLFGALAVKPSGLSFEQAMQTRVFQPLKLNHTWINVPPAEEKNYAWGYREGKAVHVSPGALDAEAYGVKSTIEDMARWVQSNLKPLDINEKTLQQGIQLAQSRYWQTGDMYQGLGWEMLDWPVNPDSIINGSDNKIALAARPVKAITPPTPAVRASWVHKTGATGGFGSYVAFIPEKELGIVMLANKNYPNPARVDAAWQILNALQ
#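 20 mM phosphate pH 7.0 + 0.01% (detergent screen) or 0.0001% Triton X-100; 5.3 nM AmpC reagent; cpd preinc 15 min RT; nitrocefin (800 uM stock) to start; A480 q20 s × 4 min; Activity was normalised to no-enzyme and no-compound control wells.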
# AmpC no deterg: qHTS Inhibitors of AmpC Beta-Lactamase (assay without detergent). hit rate 0.52% among 330,000. AmpC nitrocefin hydrolysis, absorbance 480 nm, 0.0001% Triton. P00811. Potency, µM (series often up to 57.1 µM), for the others: at the highest dose activity change, negative = inhibition, usual class: inhibitors;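 further: potency means the concentration at half of the fitted maximal effect; plate controls were no compound for no effect and no enzyme for full effect; nearly all actives have a fitted effect of over 20% in size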
#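 AmpC (5.3 nM in the dispensed reagent) in 20 mM phosphate pH 7.0 with 0.01% (detergent screen) or 0.0001% Triton X-100 was preincubated with compounds for 15 min at room temperature. Nitrocefin was then added from an 800 uM solution, and hydrolysis was followed at 480 nm.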
# AMA1-RON2 inh: qHTS for Inhibitors of AMA1-RON; Towards Development of Antimalarial Drug Lead: Primary Screen; Plasmodium falciparum AMA1 (3D7) - RON2 peptide interaction; AlphaScreen AMA1-biotinylated RON2 peptide binding; Potency, µM (series often up to 58.2 µM), for inactives: at the highest dose activity change, negative = inhibition, hits mostly inhibitors; hit rate 0.2% among 360,000;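 further: potency means the concentration at half of the fitted maximal effect; 0% = vehicle wells and -100% = peptide control; nearly all actives have a fitted effect of over 45% in size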
#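 AMA1 (3D7) with his tag at 25 nM final met compounds first, then biotinylated RON2 peptide at 25 nM; detection used donor plus acceptor beads, 10 µg/mL apiece, read by AlphaScreen after 30 min at room temperature.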
# Shiga toxin inh: A qHTS for Small Molecule Inhibitors of Shiga Toxin; Vero cells, Shiga toxin protein synthesis inhibition reporter; inhibition, % at 38.7 µM; hit rate 9.2% among 290,000; AID 2315, 2010; in the data active means inhibition mostly above about 28%, no sharp cut-off; inactive means mostly below about 43%; further: 0% is about no effect
# SARS PLpro yeast: qHTS of Yeast-based Assay for SARS-CoV PLP | AID 485353, 2010 | S. cerevisiae expressing SARS-CoV PLpro, growth rescue | Potency, µM (titrated, usually from 32.9 µM), without a hit: top-dose activity, positive = growth rescue, usual class: activators | hit rate 0.19% among 330,000; calls by dose curve; further: potency means the concentration at half of the fitted maximal effect; 0% is about no effect; nearly all actives have a fitted effect of over 55% in size
# An asterisk follows results filed as active; ? = inconclusive; . = no result given; + = active, no number; [ ] = another dose, or the depositor's remark. This is one part of a sample in which hits are shown more often than they occur. Unless noted, the call rests on the fitted dose curve; in most records, active means well fitted curve in the direction sought with a large enough effect; inconclusive means small, poorly fitted or top-dose-only effect, or another doubt; inactive means no such curve, though single readings can be large; an effect the other way counts as inactive or inconclusive.
SMILES,CHX counter,AmpC detergent,AmpC no deterg,AMA1-RON2 inh,Shiga toxin inh,SARS PLpro yeast
Cc1cc(C)n2nc(-c3cnn(C)c3C(F)(F)F)cc2n1,14,-11%,1%,11%,22,-5%
COc1cc(C#N)ccc1OCC(=O)NCc1cccs1,15*,0%,-25%,10%,53,0%
COCCNc1nc(-c2cc(C)c(C)cc2C)cs1,20*,-1%,-2%[2.29 µM],-29%,73*,-1%
COc1ccc(/C=C(\C#N)C(=O)Nc2ccccn2)cc1,21*,-2%,-17%,0%,84,16%
O=C(/C=C/c1ccc(Cl)c([N+](=O)[O-])c1)Nc1cccc(NC(=O)c2ccco2)c1,36*,0%,-29%,-9%,67*,3%
Cn1ccnc1Sc1nc2c(c(=O)n(C)c(=O)n2C)n1C,3,-10%,-12%,2%,-3,-9%
O=C(Nc1nc(-c2ccccc2)cs1)C1CCCCN1S(=O)(=O)c1ccccc1 (stereo not drawn),8,3%,-38%,1%,-13,-3%
CC(NC(=O)c1ccc(=O)oc1)c1ccccc1 (stereo not drawn),-3,?,-27%,-2%,-29,-2%
COc1cccc(NC(=O)c2sc(Cl)nc2C)c1,13*,?,-21%,0%,.,-1%
C=CCN=C1CCCc2c1[nH]c1ccc(C)cc21,30*,3%,-1%,-10%,50*,-10%
Cc1ccccc1S(=O)Cc1ccc(C(=O)NCc2ccccc2Cl)o1 (stereo not drawn),.,-2%,.,.,.,.
CCN(CC)c1ccc(NC(=O)COc2ccccc2C#N)cc1S(=O)(=O)Nc1ccc(OC)cc1,10,?,-26%,7%,44*,8%
O=C(Nc1nc(-c2ccccc2)cs1)c1ccc(S(=O)(=O)N2CCc3ccccc32)cc1,2,3%,-37%,-9%,10,15%
COC(=O)c1sc(-c2ccc(Cl)cc2)cc1NC(=O)/C=C/C(=O)O,10,-1%,-10%,2%,31,-5%
Cc1ccc(CNc2ccc(O)cc2)cc1,24,-14%,-27%,31%,43,-14%
O=C(c1ccccc1Cl)N1CCN(S(=O)(=O)c2cccs2)CC1,-8,8%,-19%,-5%,-20,4%
Cc1cc(C(=O)N/N=C/c2cccn2C)n[nH]1,33*,1%,-6%,-9%,+,-12%
O=C(C1CCCO1)N1CCN(S(=O)(=O)c2cc(C(F)(F)F)ccc2Cl)CC1 (stereo not drawn),.,0%,-6%,-8%,.,4%
CCn1nc(C)cc1C(=O)OCC(=O)c1ccc(Cl)cc1,1,-10%,10%,-11%,-9,-2%
CCC(C)c1ccc(OCC(=O)Nc2ccc(CN3CCOCC3)cc2)cc1 (stereo not drawn),11,-6%,210%,-9%,-5,-9%
O=S(=O)(Nc1ccc(Br)cn1)c1ccc2ccccc2c1,-2,-9%,7.1µM*,1%,-8,-2%
COC(=O)c1sccc1NC(=O)Nc1cccc(C)c1,32*,3%,-38%,13%,60*,-5%
COc1ccc2c(c1)CC/C(=C\c1ccc(C)o1)C2=O,56*,3%,-40%,?,91*,-6%
CCOCC(=O)Nc1ccc(C(=O)Nc2ccccc2Cl)cc1,26*,-1%,-10%,.,31,-2%
CCn1c(=NC(=O)CS(=O)(=O)c2ccccc2)sc2cccc(OC)c21,.,-5%,-25%,-1%,.,5%
SMILES,CHX counter,AmpC detergent,AmpC no deterg,AMA1-RON2 inh,Shiga toxin inh,SARS PLpro yeast
Cc1ccc(C(=O)NCC(=O)N2CCC3(CC2)NCCc2[nH]cnc23)cc1C,-2,?,-10%,6%,-3,-2%
NS(=O)(=O)c1ccc(CCNC(=O)COc2ccc3c4c(c(=O)oc3c2)CCC4)cc1,-2,5%,-13%,14%,-5,-3%
O=C/C(=C\Nc1ccccn1)c1nc2ccccc2o1,27*,?,-19%,12%,+,-22%
Clc1ccc(C=NNc2ccccn2)c(Cl)c1,.,.,.,10%,.,.
CCCCn1nc(C(=O)N[C@@H](CCSC)c2nc3ccccc3[nH]2)c2ccccc2c1=O,-3,-4%,.,-4%,21,.
COc1cccc(-c2nc(SCC(=O)NCC3CCCO3)c(-c3ccc(F)cc3)[nH]2)c1 (stereo not drawn),.,10%,.,.,.,.
Cc1occc1C(=O)NNC(=O)c1ccccc1F,23*,4%,2%,13%,40,-4%
CCOC(=O)CSc1nnc(CNC(=O)c2cccc(C)c2)n1-c1ccccc1OC,-1,-4%,6%,-9%,1,?
CC(C)(C)C(=O)OCc1nc(-c2ccc(C(F)(F)F)cc2)cs1,19*,3%,-17%,26%,32,0%
COc1ccccc1/C=N\N=C(\N)c1ccccn1,55*,-15%,-28%,56%,89*,-12%
COc1ccc(O)c(/C=C(\C#N)C(=O)Nc2ccccn2)c1,26*,6%,-14%,6%,53*,1%
COc1ccc(-c2c(C)nn(-c3ccccc3)c2N)cc1,23*,?,-14%,0%,51,-4%
O=C(NCCOc1ccc(Cl)cc1)c1ccco1,2,?,-1%,-24%,11,-4%
COc1ccccc1C(=O)Nc1ccc(S(=O)(=O)Nc2cc(C)on2)cc1,-2,-1%,?,10%,-1,-4%
COC(=O)c1ccccc1NC(=O)c1cc2ccccn2n1,.,-6%,.,.,.,.
c1ccc(CSc2snnc2-c2ccccc2)cc1,44*,-7%,-34%,28%,42*,-8%
O=C(COC(=O)c1ccc2ccccc2n1)c1ccccc1,46*,6%,-21%,13%,52,2%
Clc1ccc(CSc2cc3c(nn2)-c2ccccc2CC3)cc1Cl,-1,5%,0.32µM*,24%,32,-5%
COCCn1c(COc2ccc(C)cc2)nc2ccccc21,42*,-2%,-7%,34%,71*,-3%
Cc1ccc(-c2nc3cccnc3s2)cc1NC(=O)C(C)C,.,1%,.,.,.,.
O=C(NNC(=O)c1ccc2ccccc2n1)c1ccc(O)cc1,.,-11%,-32%,115%,.,4%
Cc1ccc(N2C(=O)c3ccccc3C2C(=O)c2ccc(O)cc2O)cc1 (stereo not drawn),-1,-7%,-44%,-26%,29,-3%
Cc1ccc(C(=O)COC(=O)c2ccccc2N2C(=O)C3C4CCC(C4)C3C2=O)cc1C (stereo not drawn),-4,-1%,-11%,0%,-9,0%
Nc1ccc(-c2nc3c(ccc4ccccc43)[nH]2)cc1,25*,0%,-24%,-12%,43*,?

# Bioassay records: PubChem, National Center for Advancing Translational Sciences (NCATS)
